# An excerpt weighted towards active compounds, which were near 1.3% of everything screened.
# Bcl-xL primary = inhibitors of human Bcl-xL | GST-Bcl-xL / FITC-Bim BH3 peptide fluorescence polarization | inhibition, % at 10.9 µM | actives 0.7% (n = 320,000) | AID 2129;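 active = inhibition above the mean of all tested compounds plus 3 SD, cutoff set per campaign, cut at about 30% in these data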;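 also: 0% = DMSO wells and 100% = unlabeled Bim-BH3 peptide competitor; inhibitors lower millipolarization by displacing the labeled peptide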
# GLD-1 TGE inh = GLD-1-TGE RNA interaction inhibition (C. elegans); AID 2280; inhibition, % at 5.96 µM; purified GLD-1 + fluorescein TGE RNA, fluorescence polarization; Q17339; actives 0.44% (n = 320,000);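 active = percent inhibition above a per-plate cutoff, the plate mean of test compounds plus 3 SD, cut at about 30% in these data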;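 also: 0% = DMSO wells with GLD-1 and probe and 100% = wells lacking GLD-1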
# EBV gp42 block = inhibitors of Epstein-Barr virus glycoprotein 42 | Q1HVG2 | inhibition, % (tested at 21.74 µM) | actives 0.42% (n = 220,000) | Fluorescence polarization binding assay, mP read-out; in the data active = inhibition above about 50%
# eLon inh = inhibitors of E. coli Lon protease | purified E. coli Lon protease, fluorescence polarization | inhibition, % at 7.94 µM | actives 0.42% (n = 360,000); in the data active = inhibition above about 13%, passing the limit was not always enough;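 also: 0% = enzyme with probe and DMSO and 100% = no enzyme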
# Target sequence (P0A9M0 whole entry, looked up): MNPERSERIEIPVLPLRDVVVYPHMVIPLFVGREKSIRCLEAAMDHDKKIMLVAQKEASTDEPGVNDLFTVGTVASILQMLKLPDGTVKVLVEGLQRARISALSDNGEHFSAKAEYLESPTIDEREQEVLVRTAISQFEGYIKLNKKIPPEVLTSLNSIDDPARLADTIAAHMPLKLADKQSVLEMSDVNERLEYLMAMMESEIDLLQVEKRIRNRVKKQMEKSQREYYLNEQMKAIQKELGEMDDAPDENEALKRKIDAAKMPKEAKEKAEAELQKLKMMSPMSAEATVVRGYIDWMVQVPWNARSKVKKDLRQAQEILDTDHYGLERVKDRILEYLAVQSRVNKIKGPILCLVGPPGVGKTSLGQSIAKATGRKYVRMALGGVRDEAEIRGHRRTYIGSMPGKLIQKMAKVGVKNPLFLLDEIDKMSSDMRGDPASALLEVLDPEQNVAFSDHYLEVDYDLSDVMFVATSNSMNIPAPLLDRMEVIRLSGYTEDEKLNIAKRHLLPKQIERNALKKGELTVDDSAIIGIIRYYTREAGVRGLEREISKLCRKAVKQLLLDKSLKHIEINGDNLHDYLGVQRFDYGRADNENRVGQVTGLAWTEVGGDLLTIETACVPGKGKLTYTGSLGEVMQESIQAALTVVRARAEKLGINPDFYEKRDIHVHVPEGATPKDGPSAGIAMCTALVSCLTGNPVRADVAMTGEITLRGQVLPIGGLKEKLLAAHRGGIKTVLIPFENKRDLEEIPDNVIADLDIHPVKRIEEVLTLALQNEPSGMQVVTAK
# MEX-5 binding = C. elegans MEX-5 TCR-2 RNA binding activity | Q9XUB2 | MEX-5/FITC-TCR2 RNA binding, fluorescence polarization; stronger effect = lower value | activity score (negative = inhibition of binding), % at 10 µM | actives 0.38% (n = 300,000);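 active = inhibition past about -25% in most replicates, and total fluorescence under double the plate's negative control median, limit read from the data; inconclusive = replicates evenly split on the limit, or fluorescence at least double controls; inactive = too little inhibition in most replicates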;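 also: 0% = DMSO and -100% = 5 µM competing unlabeled TCR2 RNA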
# GLD1 RNA confirm = confirmation of C. elegans GLD-1 TGE RNA binding inhibitors. shares compounds with GLD-1 TGE inh. GLD-1/FL-TGE RNA fluorescence polarization, biochemical. inhibition, % at 5.96 µM. actives 10% (n = 550);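 active = average inhibition across triplicates above the hit cutoff set in the primary screen, cut at about 32% in these data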;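 also: 0% = GLD-1 with RNA probe and DMSO and 100% = wells lacking GLD-1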
# Starred values were filed as active, the others as inactive; u = inconclusive; x = no result given.
SMILES,Bcl-xL primary,GLD-1 TGE inh,EBV gp42 block,eLon inh,MEX-5 binding,GLD1 RNA confirm
CCOC(=O)C1=C(Cc2ccc(F)cc2)C(=O)c2ccccc2C1=O,35*,66*,0,-9,0,2
CC(C)(C)c1ccc(CC(=O)N2CCC2(C)C(=O)NCCC#N)cc1 (stereo unspecified),x,x,x,6,x,x
O=C(Nc1cccc2c1C(=O)NC2=O)c1ccc(S(=O)(=O)N2CCCC2)cc1,31*,36*,x,4,x,19
CC(=O)Nc1ccc(NC(=O)CSc2ccc3nnc(-c4cccnc4)n3n2)cc1,12,0,x,-14,-11,x
Cc1ccccc1NN=Nc1nc2c([nH]1)c(=O)n(C)c(=O)n2C,11,7,-26,10,x,x
COc1cc(/C(C)=N/NC(=O)c2nnn(-c3nonc3N)c2-c2cccs2)ccc1O,2,-3,x,15,-1,x
O=C(/C=C/c1ccc(Cl)cc1)NCc1cccs1,7,65*,10,-1,-1,12
CC(=O)Nc1c(NC(=O)CC#N)[nH]c2c(c1=O)c(=O)n(C)c(=O)n2C,8,-6,-5,-5,-2,x
O=C(O)c1ccc(Cl)c2c1C1C=CCC1C(c1ccccn1)N2 (stereo unspecified),85*,39*,28,x,-68*,21
CC(C)N1CC2=C(OC(N)=C(C#N)C2c2cccnc2)/C(=C/c2cccnc2)C1 (stereo unspecified),45*,39*,20,5,x,5
CCOC(=O)c1ccc2ncc(C(=O)OCC)c(NCc3ccco3)c2c1,33*,39*,2,-3,-3,3
CCCCNc1c(N)n(CCCC)c(=O)[nH]c1=O,36*,37*,38,x,u,79*
Cc1ccccc1NS(=O)(=O)c1cc(C(=O)N2CCCC2)ccc1Cl,1,-2,x,-2,5,x
COc1ccc(-c2nc(CSCC(=O)N3CCN(C)CC3)c(C)o2)cc1OC,0,6,-31,-3,-1,x
CCCC(=O)Nc1ccc2c(c1)c1ccccc1n2CC,2,2,-6,-4,x,x
Cc1cc(NC(=O)/C(C#N)=C/c2ccco2)n(-c2ccccc2)n1,1,7,-4,10,0,x
Cc1cnc(C(=O)Nc2ccccc2-c2ccc(C)o2)cn1,36*,42*,-6,25,0,2
CC1CCN(CC(=O)N2c3ccccc3CC2C)CC1 (stereo unspecified),5,0,-20,-2,-2,x
O=C(CCN1C(=O)C2C3C=CC(C3)C2C1=O)N1CCCCC1 (stereo unspecified),8,-1,-13,5,1,x
CC1CCCN(c2nc3ccccc3nc2C(C#N)S(=O)(=O)c2ccccc2)C1 (stereo unspecified),77*,55*,147*,10,u,1
CC1=NN(c2ccc(C)cc2)C(=O)/C1=C/c1ccc(-c2cc([N+](=O)[O-])ccc2O)o1,x,x,x,-10,0,x
CN1CCN(NC(=O)c2cc(-c3ccc(Cl)s3)nc3ccccc23)CC1,0,-5,x,1,1,x
CC(=O)Nc1nc2n(n1)C(c1ccccc1)C=C(c1ccccc1)N2 (stereo unspecified),57*,47*,32,31*,-1,-2
CCCCC1=CC2=C(c3ccco3)C(=O)C(C)(OC(=O)c3ccc(OC)cc3)C(=O)C2=CN1c1ccc(OC)cc1 (stereo unspecified),30*,33*,-9,6,-16,4
CCOC(=O)C1CCCN(S(=O)(=O)c2ccc(S(=O)(=O)N3CCCC3)cc2)C1 (stereo unspecified),-2,38*,x,-7,-1,-4
SMILES,Bcl-xL primary,GLD-1 TGE inh,EBV gp42 block,eLon inh,MEX-5 binding,GLD1 RNA confirm
O=C1N[C@@H](Cc2ccccc2)C(=O)N2[C@@H]3N(S(=O)(=O)c4ccccc4)c4ccccc4[C@]3(Br)C[C@@H]12,-1,15,x,-4,1,x
N#Cc1ccc(-c2ccccc2)nc1SCC(=O)c1cccc(Cl)c1,-9,-18,-77,-22,-1,x
CC(=O)Nc1c2c3c(cccc3n(C)c1=O)C(=O)c1ccccc1-2,47*,32*,9,9,-7,8
CCc1ccccc1NC(=O)CSc1nnc(Cn2nnc3ccccc32)n1C,5,11,-28,3,-1,x
O=C(N/N=C/c1ccc[nH]1)c1ccc([N+](=O)[O-])cc1,4,57*,7,3,1,-3
COc1cc(O)c(CCC(=O)c2ccc(OC)c(OC)c2)c(OC)c1,1,0,x,-10,1,x
Nc1cccc2c1C(=O)N(Cc1cccc(Cl)c1)C2=O,22,32*,46,26,-10,39*
O=C(Cc1ccc(-c2ccccc2)cc1)Nc1ncccc1O,25,31*,x,-10,0,0
